An excerpt weighted towards active compounds, which were near 22% of everything screened.
Pf growth 96h – P. falciparum growth inhibition at 96 hours | Potency, µM (highest dose often 28.7 µM), for the others: at the top dose activity change, negative = inhibition, usual class: inhibitors | AID 504834 | P. falciparum luciferase reporter growth, 96 h | 320,000 compounds, 6.9% hits; note: potency is the fitted concentration of half-maximal effect; % is set by controls: 0 for no effect and ±100 for the full control effect
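P. falciparum expressing integrated firefly luciferase, in erythrocytes at 2% hematocrit, 0.05% parasitemia, incubated with compounds 96 h at 37 C, 5% CO2. Growth inhibition read as loss of luminescence; two-generation exposure targets delayed-death apicoplast inhibitors.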
Pf growth 48h – P. falciparum growth inhibition at 48 hours (one generation). P. falciparum luciferase growth in erythrocytes, 48 h. Potency, µM (series often up to 28.7 µM), for inactives: at the top dose activity change, negative = inhibition, hits mostly inhibitors. 310,000 compounds, 5.9% hits. AID 504832; note: potency is the fitted concentration of half-maximal effect; % is set by controls: 0 for no effect and ±100 for the full control effect
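Luciferase-expressing P. falciparum in infected erythrocytes (2% hematocrit, 0.1% parasitemia final) in RPMI 1640/0.5% Albumax were exposed to compound for 48 hours at 37 C, 5% CO2; growth read as luminescence.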
Shiga toxin inh – blocks Shiga toxin action in Vero cells. 290,000 compounds, 9.2% hits. Vero cells, Shiga toxin protein synthesis inhibition reporter. inhibition, % at 38.7 µM; in the data active = inhibition mostly above about 28%, no sharp cut-off; inactive = mostly below about 43%; note: 0% is about no effect
LmPK inhibitor – LmPK (Leishmania mexicana) enzyme inhibition; 290,000 compounds, 0.37% hits; purified LmPK, Kinase-Glo ATP luminescence, 1 h; AID 1721; Potency, µM (titrated, usually from 57.5 µM), for inactives: at the highest dose activity change, negative = inhibition, most hits filed as inhibitors; note: potency is the fitted concentration of half-maximal effect; % is set by controls: 0 for no effect and ±100 for the full control effect
Target sequence (Q27686 whole entry, looked up): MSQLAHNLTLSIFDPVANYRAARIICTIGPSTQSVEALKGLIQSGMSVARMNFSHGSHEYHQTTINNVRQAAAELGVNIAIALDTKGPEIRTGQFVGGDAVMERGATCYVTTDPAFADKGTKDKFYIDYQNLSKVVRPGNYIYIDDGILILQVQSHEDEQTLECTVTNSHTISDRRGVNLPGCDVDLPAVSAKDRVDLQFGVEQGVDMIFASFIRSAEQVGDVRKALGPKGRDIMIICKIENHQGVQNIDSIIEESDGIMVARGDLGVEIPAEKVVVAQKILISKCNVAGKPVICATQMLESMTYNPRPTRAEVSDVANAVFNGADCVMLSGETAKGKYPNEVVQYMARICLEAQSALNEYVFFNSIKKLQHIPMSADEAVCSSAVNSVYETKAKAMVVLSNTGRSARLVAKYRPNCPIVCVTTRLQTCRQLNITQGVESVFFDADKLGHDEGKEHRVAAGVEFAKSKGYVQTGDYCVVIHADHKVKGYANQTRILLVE
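Screened at intermediate enzyme activity to detect both inhibitors and activators: LmPK at 0.1 nM, with a 0.5 nM enzyme column as activation reference. PEP 0.5 mM, ADP 0.1 mM; ATP detected by luminescence after 1 h.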
CHX counter – counter-screen hit for Shiga toxin inhibitors, cycloheximide. cell reporter, cycloheximide protein synthesis inhibition counterscreen. max response, %. 300,000 compounds, 12% hits; in the data active = max response mostly above about 13%, no sharp cut-off; inactive = mostly below about 14%; note: read at 38.3 µM for the half of the compounds with a filed dose; 0% is about no effect
* = called active by the depositor; i = inactive; ? = inconclusive; · = not tested or not shown; + = active, no number; ! = not confirmed by another sample. Unless noted, calls come from the whole dose curve; as a rule, active = well fitted inhibition curve with a large enough effect; inconclusive = small, poorly fitted or top-dose-only effect, or another doubt; inactive = no such curve, though single readings can be large or run the other way.

SMILES | Pf growth 96h | Pf growth 48h | Shiga toxin inh | LmPK inhibitor | CHX counter
CCOc1ccc(C2Nc3ccccc3NC3=C2C(=O)CC(C)(C)C3)cc1OC (stereo not drawn) | -89% | ? | 8 | -10% | 7
COc1ccccc1C(=O)Nc1nc2ccccc2s1 | ? | ? | · | 1% | -13
NNc1ccccc1 | -6% | -11% | 11 | · | 14*!
COc1ccccc1C(=O)N/C(=C/c1ccc2c(c1)OCO2)C(=O)Nc1ccc(C(=O)O)cc1 | -14% | ? | -5 | -5% | -4
CC(=O)Nc1cc2c(cc1Br)OCCO2 | 480% | 2% | -12 | 0% | -2
Cn1nccc1C(=O)Nc1ccc(Cl)cc1 | 148% | 95% | 68* | -23% | 28*
O=C(Nc1ccc(NC(=S)NC(=O)c2ccco2)cc1)c1ccccc1 | -22% | ? | 25 | 0% | 1
O=C(Nc1ccc2c(c1)CCC2)c1cc2ccccc2o1 | -75% | · | 55* | -12% | 65*
COc1ccccc1N1C(=O)CC(N(O)c2ccccc2)C1=O (stereo not drawn) | 35% | 11% | 2 | 1% | -1
CS(=O)(=O)N1CCC(Oc2ccccc2C(=O)NC(C2CC2)C2CC2)CC1 | 26% | -5% | 45* | 5% | 16
COC1CCCN(Cc2nc(Cc3ccccc3F)no2)C1 (stereo not drawn) | -8% | 6% | 4 | -5% | 11
COC(=O)c1ccc(-c2nc3ccccc3[nH]2)cc1 | 56% | 56% | + | ? | 63*
COc1ccc(NC(=O)CN2C(=O)NC(C)(c3ccccc3)C2=O)c(OC)c1 (stereo not drawn) | 3% | -11% | 19 | 5% | 4
COc1cccc2cc(C(=O)NC3CC4CCC3C4)oc12 (stereo not drawn) | 5% | ? | 21 | 0% | 14*
Cn1cccc1Cc1nnc(SCC(=O)Nc2cccc(F)c2)n1-c1ccc(F)cc1 | ? | ? | 18 | -3% | -4
O=C1S/C(=C\c2cccs2)C(=O)N1c1ccc(O)cc1 | 117% | 37% | 63* | -5% | 38*
CC(C)(CO)NS(=O)(=O)c1ccc2c(c1)Cc1cc(S(=O)(=O)NC(C)(C)CO)ccc1-2 | 169% | ? | · | -1% | -2
COc1ccc(-c2nnc(-c3cc4c(ccc5ccccc54)oc3=O)o2)cc1 | 4% | 76% | -6 | -2% | 1
CC1CCCCC1NC1CCN(C)CC1 (stereo not drawn) | 9.3µM* | -7% | -2 | -1% | -3
O=c1nc2ccccn2c2ccc(S(=O)(=O)N3CCCCC3)cc12 | 6.6µM* | 5.9µM* | -8 | -1% | -2
c1ccc(OCc2nc3c4c(ncn3n2)-c2ccccc2CC42CCCC2)cc1 | -4% | 13µM* | -4 | 0% | -2
CCOC(=O)C1CCCN(C(=O)CC(C)c2ccccc2)C1 (stereo not drawn) | -15% | 116% | 169* | -2% | 101*
COc1ccccc1C(=O)Nc1ccc(N2CCN(S(C)(=O)=O)CC2)cc1 | ? | 82% | 37* | 1% | 11
CCn1cc(S(=O)(=O)Nc2ccc3c(c2)OCCO3)cn1 | 21% | 104% | 77* | -3% | 76*
COC(=O)c1sccc1-c1ccc(/C=N/OCc2c(Cl)cccc2Cl)o1 | ? | -2% | 9 | -4% | 0
SMILES | Pf growth 96h | Pf growth 48h | Shiga toxin inh | LmPK inhibitor | CHX counter
Cc1cccc(-c2nnc3sc(-c4ccccc4)nn23)c1 | 2.3µM* | 14% | 5 | -12% | 4
O=C(CSc1nnc2ccccn12)NCc1cccs1 | ? | · | 52* | 11% | 21*
Cc1cc(C(=O)CSc2nnc(-c3ccccc3)o2)c(C)n1CC1COc2ccccc2O1 (stereo not drawn) | 3.3µM* | ? | 39* | -1% | 9
NC(=O)c1ccc(C2SCC(=O)N2Cc2ccccc2)cc1 (stereo not drawn) | ? | 2% | 12 | 3% | -3
CCC1(c2ccc(F)cc2)NC(=O)N(CC(=O)Nc2ccc(S(N)(=O)=O)cc2)C1=O (stereo not drawn) | 20% | 0% | -28 | 11% | -5
O=C(NN/C(=N/S(=O)(=O)c1ccc(Cl)cc1)c1ccccc1)c1ccc(O)cc1 | 146% | 197% | 56* | -24% | 67*
CCC(C(=O)NC1CCCCC1)n1c(SCc2ccccc2F)nc2ccncc21 (stereo not drawn) | 8.3µM* | -10% | 44 | 0% | 17*!
Cc1cc2nc(SCCN3CCCC3)[nH]c2cc1C | -3% | · | 14 | 2% | 12*
Cc1c(S(=O)(=O)N2CCOCC2)c(=O)n(C)c(=O)n1C | 29% | -1% | -4 | -6% | -2
Oc1ccc(Br)cc1CN1CCN(c2ccccc2)CC1 | 63% | 1.7µM* | -8 | 0% | -4
C[C@@H](NC(=O)[C@@H]1Cc2ccccc2CN1C(=O)OC(C)(C)C)C(=O)NCc1ccco1 | ? | ? | 3 | 1% | 6
COc1ccc(N=Nc2ccc(N)nc2N)cc1 | 210% | 219% | 107* | -16% | 70*
CCOC(=O)C1CCN(Cc2ccc3ccccc3c2)CC1 | 13µM* | -1% | -10 | -1% | 1
COc1ccc(C(=O)NCCc2nnc3ccc(SCC(=O)Nc4ccccc4F)nn23)cc1 | -26% | 23% | -12 | -5% | -5
COc1ccc(CNC(=O)CN(C(=O)c2csnn2)c2ccccc2F)cc1 | -47% | 18% | -8 | 1% | -5
CC(C)[C@H](NC(=O)[C@@H]1Cc2ccccc2CN1C(=O)OC(C)(C)C)C(=O)NCC1CCC(C(=O)O)CC1 (stereo partly drawn) | -25% | -13% | -2 | 0% | -4
O=[N+]([O-])c1ccc(OCc2cnc(Cl)s2)cc1 | 18% | 21% | 32 | 1% | 32*
O=C(O)C1(c2ccccc2)CCN(S(=O)(=O)c2ccc(Cl)cc2)CC1 | ? | -10% | · | 3% | -4
COc1cc(C2Nc3ccc4ccccc4c3C3=C2C(=O)CC(C)(C)C3)ccc1OC(C)C(=O)O (stereo not drawn) | ? | 1.7µM* | 29 | 2% | 13
c1ccc(Nc2nc(NCc3ccco3)c3ccccc3n2)cc1 | ? | ? | 33* | -2% | 16*
CC(C)(CCl)C(=O)Nc1ccc(C(F)(F)F)cc1 | -5% | -9% | 26 | -2% | 28*
CC(C)CNC(=O)c1ccccc1NC(=O)Nc1ccccc1 | 10µM* | · | -5 | -5% | -2
COc1ccc(N(C(=O)Cc2cccs2)C(C(=O)NC2CCCC2)c2ccncc2)cc1 (stereo not drawn) | -2% | 4% | 2 | -3% | -4

High-throughput results (PubChem BioAssay)
